Inconclusive results are not listed. Unmarked numbers belong to inactive results. The source made the active and inactive calls. Calls come from the whole dose curve; as a rule, active = well fitted inhibition curve with a large enough effect; inconclusive = small, poorly fitted or top-dose-only effect; inactive = flat fitted curve, though single readings scatter.
Experiments:
HaCat [1] = test: Cytotoxic Profiling of Annotated Libraries Using Quantitative High-Throughput Screening (AID 1296008); settings: Five cell lines viability, CellTiter-Glo ATP luminescence, 48-72 h; max response: active compounds read low; note: potency is the fitted concentration of half-maximal effect; for max response: % is set by controls: 0 for no effect and ±100 for the full control effect
How it was run: (§1)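 Compounds were pin-transferred onto cells and incubated 48 or 72 hr at 37 degree Celsius, 95% humidity. CellTiter-Glo was added, plates sat 10 min at room temperature, then ATP-coupled luminescence was imaged as the viability read-out.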

KB-3-1 = test: as above; settings: Five cell lines viability, CellTiter-Glo ATP luminescence, 48-72 h; max response: active compounds read low
How it was run: as §1

NIH3T3 = test: as above; settings: Five cell lines viability, CellTiter-Glo ATP luminescence, 48-72 h; max response: active compounds read low
How it was run: as §1

HACAT [2] = test: qHTS assay to identify novel small-molecules to repurpose for Merkel cell carcinoma treatment (AID 1296009); settings: MCC and control cell lines, CellTiter-Glo viability, 72 h; series mostly up to 44.8 µM
How it was run: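 qHTS format: cells treated with library compounds in DMSO across 8 (NPC) or 11 (MIPE) concentrations. Readout after 72 hr at 37 degree celsius was CellTiter-Glo luminescence.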
Note: nearly all actives have a fitted effect of over 60% in size.

**Q.** What does the source list for Cc1cc(OCc2nc(-c3ccccc3Cl)cs2)ccc1OCC(=O)O?
**A.** outcome (HaCat [1]): inactive; outcome (KB-3-1): inactive; max response (NIH3T3): 4.72%; Potency (HACAT [2]): inactive

**Q.** With CC(=O)O[C@@H]1c2c(C)coc2C(=O)[C@@]23O[C@@H]2CC[C@H](C)[C@@]13C as the compound, how does the max response (HaCat [1]) read?
**A.** -14.6%

**Q.** And the max response (KB-3-1)?
**A.** 9.51%

**Q.** And the max response (NIH3T3)?
**A.** 4.3%

**Q.** Which max response (HaCat [1]) does the source give for C[C@@H]1O[C@@H](O[C@@H]2[C@@H](O)[C@H](O[C@H]3[C@H](O[C@H]4CC[C@@]5(C)C(CC[C@]6(C)C5CC=C5[C@@H]7CC(C)(C)CC[C@]7(C(=O)O[C@@H]7O[C@H](CO)[C@@H](O)[C@H](O)[C@H]7O[C@@H]7O[C@@H](C)[C@H](O[C@@H]8O[C@@H](C)[C@H](O)[C@@H](O)[C@H]8O)[C@@H](O)[C@H]7O)CC[C@]56C)[C@@]4(C)CO)O[C@H](C(=O)O)[C@@H](O)[C@@H]3O)O[C@H](CO)[C@H]2O)[C@H](O)[C@H](O)[C@H]1O (stereo partly specified) here?
**A.** 4.58%

**Q.** What about the max response (KB-3-1) of the same compound?
**A.** 5.11%

**Q.** And the max response (NIH3T3)?
**A.** 2.85%

**Q.** Which results are given for CC(C)S(=O)(=O)NC[C@H](C)c1ccc(NC(=O)c2cc(F)cc(F)c2)cc1?
**A.** max response (HaCat [1]): -5.79%; max response (KB-3-1): 3.14%; max response (NIH3T3): 3.47%

**Q.** NCc1ccc(Nc2ncc(F)c(Nc3ccccc3)n2)cc1 was tested. Which Potency (KB-3-1) did it give?
**A.** 8200 nM (active)

**Q.** What about the Potency (NIH3T3) of the same compound?
**A.** 14600 nM (active)

**Q.** How did the Potency (KB-3-1) turn out when CC(=O)OC1C(=O)C2(C)C(O)CC3OCC3(OC(C)=O)C2C(OC(=O)c2ccccc2)C2(O)CC(OC(=O)C(O)C(NC(=O)c3ccccc3)c3ccccc3)C(C)=C1C2(C)C (stereo unspecified) was run?
**A.** 8.2 nM (active)

**Q.** And the Potency (NIH3T3)?
**A.** 92 nM (active)

**Q.** For CO[C@H]1O[C@@H]2O[C@]3(C)CC[C@H]4[C@H](C)CC[C@@H]([C@H]1C)[C@@]24OO3, which max response (HaCat [1]) is on record?
**A.** -0.0315%

**Q.** And the outcome (KB-3-1)?
**A.** inactive

**Q.** And the max response (NIH3T3)?
**A.** 4.96%

**Q.** For CC(C)c1cccc2c(-c3ccccc3)cc(-c3ccc(-c4ccc(C(=O)O)cc4)[nH]3)nc12, which outcome (HaCat [1]) is on record?
**A.** inactive

**Q.** What about the max response (KB-3-1) of the same compound?
**A.** -3.11%

**Q.** What about the max response (NIH3T3) of the same compound?
**A.** -3.94%

**Q.** CCCCc1ccc(C(=O)Nc2cc(-c3ccc(Cl)cc3)nn2-c2ccc(Cl)cc2)cc1 was tested. Which max response (HaCat [1]) did it give?
**A.** -3.42%

**Q.** And the max response (KB-3-1)?
**A.** -4.76%

**Q.** And the max response (NIH3T3)?
**A.** -1.01%

**Q.** What does the source list for CC1(C)CC2C=C(C(=O)O)C3COC(=O)C(O)(CO)C23C1 (stereo unspecified)?
**A.** outcome (KB-3-1): inactive; max response (NIH3T3): -0.118%

**Q.** For CC(Oc1ccc2[nH]nc(/C=C/c3cnn(CCO)c3)c2c1)c1c(Cl)cncc1Cl (stereo unspecified), which Potency (HaCat [1]) is on record?
**A.** 2060 nM (active)

**Q.** And the Potency (KB-3-1)?
**A.** 291 nM (active)

**Q.** And the Potency (NIH3T3)?
**A.** 517 nM (active)

From PubChem BioAssay (NCATS)
